# Source: PubChem BioAssay (several laboratories)
# MazF activator = MazEF (E. coli) toxin RNase activation; P0AE70; FAM/BHQ RNA-DNA oligo cleavage fluorescence, 5 h; activation, % at 20 µM; hit rate 0.32% among 350,000; AID 504720; in the data active = activation above about 50%
# Anthrax LF prot = inhibitors of Bacillus anthracis lethal factor protease. P15917. AID 588501. multiplex microsphere protease cleavage assay, LF. inhibition, % at 10 µM. hit rate 0.12% among 360,000; also: plate controls were buffer without enzyme for full effect and enzyme alone for no effect
# BoNT A protease = inhibitors of Botulinum neurotoxin A light chain protease; multiplex microsphere protease substrate cleavage, flow cytometry; hit rate 0.17% among 360,000; AID 588499; inhibition, % at 10 µM; also: plate controls were buffer without enzyme for full effect and enzyme alone for no effect
# BoNT F protease = blocks Botulinum neurotoxin F light chain protease. hit rate 0.22% among 360,000. Multiplex microsphere protease cleavage assay, flow cytometry. inhibition, % at 10 µM; in the data active = inhibition above about 35%, passing the limit was not always enough; inconclusive = no clear call, values can overlap the other calls; also: plate controls were buffer without enzyme for full effect and enzyme alone for no effect
# Autofluor counter = flagged as autofluorescent in microsphere protease counterscreen | fluorescence intensity (test concentration not listed) | compound autofluorescence counterscreen, microsphere flow cytometry; active compounds read high | hit rate 3.1% among 360,000; in the data active = fluorescence intensity above about 16000; inconclusive = no clear call, values can overlap the other calls
# Numbers without * were called inactive; i = inactive; ? = inconclusive; nt = not tested or not shown. Hits are enriched below; roughly 3.7% of the tested compounds scored in any of these assays. Rule as the data show it, unless noted: active = inhibition above about 30%; inconclusive = no clear call, values can overlap the other calls; inactive = below that.
SMILES,MazF activator,Anthrax LF prot,BoNT A protease,BoNT F protease,Autofluor counter
COC(=O)C1CCN(S(=O)(=O)c2ccc(OC)cc2)CC1,-52,1,-2,-4,24359*
COC(=O)C1CCN(C(=O)c2ccccc2Oc2ccccc2)CC1,3,-4,2,1,20014*
C[C@H](NC(=O)c1ccc(C(C)(C)C)cc1)C(=O)N1CCOCC1,0,3,0,2,3941
CC(=O)c1ccc(OC2(C)CCN(Cc3ccc4c(c3)OCCO4)C2)cc1 (stereo not drawn),nt,-2,0,-6,4113
O=C1Cc2cc(S(=O)(=O)N3CCN(c4cccc(Cl)c4)CC3)ccc2N1,3,-2,0,4,4168
COc1ccc(-c2nc(C#N)c(N3CCc4ccccc4C3)o2)cc1OC,-4,-7,-2,-5,17078*
CCOC(=O)C1Oc2ccccc2C(C(=O)OC)=C1C(=O)OC (stereo not drawn),1,-3,-1,-13,3703
Cn1c(CC(O)c2nc3ccccc3n2C)nc2ccccc21 (stereo not drawn),0,2,0,3,3792
CC(COC(=O)c1ccccc1)(COC(=O)c1ccccc1)/[N+]([O-])=C/c1ccccc1,-6,2,0,2,2282
Cc1onc(-c2ccccc2Cl)c1C(=O)Nc1ccc2c(c1)OCO2,1,-2,0,-6,?
CC(O)(c1cccnc1)c1nc(-c2cccc(C#N)c2)cs1 (stereo not drawn),nt,-3,0,0,3132
CCOC(=O)c1c(NC(C)=O)sc2c1CCC(C=O)=C2Sc1ccccc1,4,41*,50*,40*,7887
CC1CCC(NC(=O)C2CCN(C(=O)Nc3ccccc3)CC2)CC1 (stereo not drawn),-7,-2,-2,2,6286
CCNC(=O)C1CCCN(C(=O)c2cccc(C#N)c2)CC1 (stereo not drawn),nt,-5,0,-1,3793
CC1(C(=O)O)CCCN1C(=O)c1cccc2ccccc12 (stereo not drawn),nt,0,0,0,3808
COc1ccc(S(=O)(=O)N2CCOCC2)cc1NC(=O)CCNC(=O)c1ccc([N+](=O)[O-])cc1,1,-8,0,2,2962
CN(C)CCNC(=O)c1sc2nc(-c3ccccc3)cc(C(F)(F)F)c2c1N,31,7,14,4,4395
Cc1cccc(Nc2ncccc2C(=O)NCc2cccs2)c1C,-2,-1,-1,-3,4311
O=C(NC1CCCc2ccccc21)C1CCN(S(=O)(=O)N2CCCCCC2)CC1 (stereo not drawn),-9,3,3,6,21253*
Cc1ccc(-n2c(C)cc(C(=O)CSc3n[nH]c(N)n3)c2C)cc1,3,-5,-1,-9,10948
CCOC(=O)c1c(-c2ccccc2)oc2ccc(O)cc12,8,3,3,8,4127
C[C@H]1CN([C@@H](C)CO)C(=O)CCCn2nncc2CO[C@H]1CN(C)S(=O)(=O)c1ccc2c(c1)OCCCO2,4,2,0,0,2843
Cc1c(NC(=O)CSc2nncc3ccccc23)c(=O)n(-c2ccccc2)n1C,1,-6,?,2,20089*
CCCCCc1c(CC)ncn1CCc1ccccc1OC,nt,-8,0,-12,4834
Cc1ccc(S(N)(=O)=O)c(C)c1N1CCCC1=O,6,8,-1,4,3405
SMILES,MazF activator,Anthrax LF prot,BoNT A protease,BoNT F protease,Autofluor counter
CN(c1ccccc1C(=O)N1CCc2ccccc2C1)S(C)(=O)=O,11,-4,0,0,22577*
COc1ccc(N=c2oc3cc(O)ccc3cc2C(=O)NCC2CCCO2)c(OC)c1 (stereo not drawn),85*,?,3,14,?
Cc1ccc(C)c(CSc2nnc(-c3cccnc3)o2)c1,4,-3,?,-2,24006*
O=[N+]([O-])c1ccc(S(=O)(=O)NN=Cc2ccc(Cl)c(Cl)c2)cc1,-4,-4,1,-4,3348
C/C(CC1CC(COCCC(C)C)OC1=O)=N\NC(N)=S (stereo not drawn),2,-2,1,1,20283*
O=C(Nc1c(Cl)cc(Cl)cc1C(=O)NCCN1CCOCC1)c1ccc(Cl)cc1Cl,-5,0,0,-1,16191*
O=C(Cc1ccccc1)Nc1cccc(N2CCCC2)c1,0,-8,?,-25,22002*
CCOC(=O)CSc1nnc2n1C(C)(C)Cc1ccccc1-2,0,-2,1,2,16513*
CC(C)(C)NC(=O)CN(Cc1cccs1)C(=O)C1COc2ccccc2O1 (stereo not drawn),1,0,-1,-1,23568*
CCN(c1ccc(N=Cc2c(O)n(Cc3ccc(OC)cc3)c(=O)c3ccccc23)cc1)C(C)C,-452,13,37*,52*,55670*
CCc1sc(C(=O)N2CCN(S(C)(=O)=O)CC2)cc1Br,-9,0,-2,0,23583*
Cn1c(-c2ccc(C=O)s2)nc2c3ccccc3c3ccccc3c21,-412,48*,79*,40*,2883
Cc1cc2cc(CNC(=O)c3ccc4c(c3)OCO4)ccc2[nH]1,12,-41,67*,-85,2941
O=S(=O)(c1ccccc1)N1CCN(C2CCN(Cc3ccccc3)CC2)CC1,-9,1,0,-2,4334
CC1(C)NC(=O)N(CCCCOc2ccc(Cl)cc2C=O)C1=O,2,4,0,-4,4473
O=c1cc(C(F)(F)F)c2cc3c4c(c2o1)CCCN4CCC3,i,16,15,8,3966
Cc1c(C(=O)NC(C)C)sc2ncn(CC(=O)N3CCC(C)CC3)c(=O)c12,5,-8,2,2,19793*
O=C(c1cc2ccccc2oc1=O)N1CCN(C(=O)C2CCCO2)CC1 (stereo not drawn),-7,-4,-8,-7,25648*
COc1cccc(CNC(=O)C2CSC3(C)CCC(=O)N23)c1 (stereo not drawn),-13,3,12,29,17016*
CC1(C(=O)NS(=O)(=O)c2ccccc2Cl)CCN1C(=O)c1ccco1 (stereo not drawn),nt,-1,0,1,3627
S=C(Nc1ccccc1)Nc1ccc(OCc2ccccc2)cc1,-2,-6,?,4,19054*
CS(=O)(=O)N1CCN(c2ccccc2NC(=O)c2cccs2)CC1,-1,-2,0,-6,2876
CCn1cc([N+](=O)[O-])c(C(=O)N2N=C3/C(=C/c4cccs4)CCCC3C2c2cccs2)n1 (stereo not drawn),-6,0,-5,-6,21392*
O=C(CSc1nc2ccccc2c(=O)n1Cc1ccco1)Nc1cccc(O)c1,59*,-5,2,26,4523
Cc1ccc2sc3ccc(NC(=O)c4ccccc4Cl)cc3c(=O)c2c1,-5,11,8,4,22506*
COc1ccc(-c2nn(-c3ccccc3)cc2/C=C2/SC(=S)N(CCC(=O)O)C2=O)c(C)c1,-56,37*,0,-13,2885
CC(C)(C(=O)c1ccccc1)/[N+]([O-])=C/c1ccc(Br)cc1,4,-4,3,7,22272*
CCOc1ccc(-n2c(SCc3nc(-c4ccc(C)cc4)no3)nnc2-c2ccncc2)cc1,3,-12,24,25,10666
CC1=CC(C)(C)N(C(=O)CSc2nnc(C)s2)c2ccc(C)cc21,0,3,0,-10,10646
